G9a inh = qHTS Assay for Inhibitors of Histone Lysine Methyltransferase G9a; Histone-lysine N-methyltransferase EHMT2 (Homo sapiens), Q96KQ7; G9a H3K9 monomethylation, AlphaScreen, 2 h; Potency, µM (titrated, usually from 102 µM), without a hit: at the highest dose activity, negative = inhibition, hits mostly inhibitors; 350,000 compounds, 8.8% hits; AID 504332, 2011; also: potency is read from the fitted curve at half-maximal effect; nearly all actives have a fitted effect of over 75% in size
Target sequence (Q96KQ7 913-1193 limits assumed): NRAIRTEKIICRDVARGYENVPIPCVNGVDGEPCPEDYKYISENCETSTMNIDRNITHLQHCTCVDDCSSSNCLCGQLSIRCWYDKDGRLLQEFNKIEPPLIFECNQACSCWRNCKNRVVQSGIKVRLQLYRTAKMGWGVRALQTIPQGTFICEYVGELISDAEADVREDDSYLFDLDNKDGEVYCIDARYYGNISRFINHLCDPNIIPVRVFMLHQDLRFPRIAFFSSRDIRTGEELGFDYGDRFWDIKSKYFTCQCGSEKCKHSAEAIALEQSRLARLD
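Using a bead-based AlphaScreen, monomethylated H3K9 product from 2 h room-temperature reactions (G9a 20 nM, peptide 500 nM, SAM 20 uM) was detected with 0.5 ug/mL rabbit anti-H3K9me1 antibody.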
Tau fibril FP = qHTS for Inhibitors of Tau Fibril Formation, Fluorescence Polarization; Microtubule-associated protein tau (Homo sapiens), P10636; K18 P301L tau heparin fibrillization, Alexa594 FP, 6 h; Potency, µM (highest dose often 57.7 µM), for the others: at the highest dose activity, negative = inhibition, most hits filed as inhibitors; 280,000 compounds, 0.39% hits; also: potency is read from the fitted curve at half-maximal effect; nearly all actives have a fitted effect of over 55% in size
Target sequence (P10636 561-689 P618L limits assumed): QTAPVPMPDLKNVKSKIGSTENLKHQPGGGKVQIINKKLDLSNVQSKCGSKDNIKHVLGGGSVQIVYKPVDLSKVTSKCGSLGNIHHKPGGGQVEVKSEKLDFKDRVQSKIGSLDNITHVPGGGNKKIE
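Quantitative HTS format: compounds meet 15 uM recombinant K18 P301L tau and Alexa 594-tau tracer in 100 mM sodium acetate pH 7; 20 uM heparin triggers fibrillization at 37 C over 6 hr; FP gives the signal.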
Sfp inh = qHTS Assay for Inhibitors of Bacillus subtilis Sfp phosphopantetheinyl transferase (PPTase) | Biochemical Sfp PPTase activity, qHTS | Potency, µM, for the others: largest response in the series, negative = inhibition, hits mostly inhibitors | 310,000 compounds, 3.5% hits;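 also: the enzyme is Sfp with the accession as filed and its product quenches rhodamine fluorescence; potency is read from the fitted curve at half-maximal effect; 0% = enzyme reaction without inhibitor and -100% = no enzyme wells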
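Fluorescence-quenching assay with 15 nM Sfp, 5 uM rhodamine-CoA and 12.5 uM BHQ-2-labelled ybbR peptide in pH 7.6 Hepes/MgCl2 buffer. Enzyme was pre-incubated with compound for 15 min at room temperature. Rate was taken from the 30-min fluorescence change (525/598 nm).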
Tau fluor cs = Counterscreen qHTS for Inhibitors of Tau Fibril Formation, Fluorescence Polarization | tau K18 P301L Alexa594 fluorescence, heparin fibrillization | 280,000 compounds, 0.93% hits | Potency, µM (top dose mostly 57.7 µM), without a hit: at the top dose activity change, negative = decrease | AID 1463, 2008; also: potency is read from the fitted curve at half-maximal effect; nearly all actives have a fitted effect of over 55% in size
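Human K18 P301L tau (15 uM unlabeled plus 0.24 uM Alexa 594-labeled, final) in 100 mM sodium acetate pH 7 was mixed with compound and 20 uM heparin and incubated 6 hr at 37 C.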
Coupling enz = qHTS Assay for Inhibitors of Fructose-1,6-bisphosphate Aldolase from Giardia Lamblia: Coupling assay counterscreen; coupling enzyme system counterscreen, AmpLite Red fluorescence; activity change, negative = inhibition, % at 58.2 µM, hits read low; 290,000 compounds, 0.67% hits; in the data active = activity change below about -30%
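Counterscreen of the coupled detection system alone, without aldolase: glyceraldehyde-3-phosphate coupling enzymes plus AmpLite Red readout. Compounds at 57.5 uM final, 10 min RT preincubation, 20 min RT reaction, fluorescence 525/598 nm.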
Tau fibril ThT = qHTS for Inhibitors of Tau Fibril Formation, Thioflavin T Binding; recombinant tau K18 P301L (four-repeat tau fragment), heparin-induced fibrillization, ThT fluorescence; Potency, µM (highest dose often 57.4 µM), for inactives: top-dose activity, negative = inhibition, actives largely listed as inhibitors; 270,000 compounds, 2.1% hits; AID 1460, 2008; also: potency is read from the fitted curve at half-maximal effect; nearly all actives have a fitted effect of over 55% in size
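Aggregation was driven by heparin (20 uM final) acting on recombinant tau […] bearing P301L in 100 mM sodium acetate pH 7; fibrils were detected with Thioflavin T.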
An asterisk follows results filed as active; ? = inconclusive; · = no result given; ! = a repeat was not active; [ ] = dose if it differs, or a comment. Sampled rows, rich in hits. Any-hit rate of the full collection: about 11%. Unless noted, calls follow the shape of the dose curve; as a rule, active = well fitted curve in the direction sought with a large enough effect; inconclusive = small, poorly fitted or top-dose-only effect, or another doubt; inactive = no such curve, though single readings can be large; an effect the other way counts as inactive or inconclusive. Unless noted, % is scaled to controls: 0 for no effect and ±100 for the full control effect.

SMILES	G9a inh	Tau fibril FP	Sfp inh	Tau fluor cs	Coupling enz	Tau fibril ThT
CSc1ccc(C(=O)c2[nH]c(=O)[nH]c2C)cc1	10.6µM*!	-1.2%	-11.8%	-3.5%	·	-3.7%
O=C(Nc1nnc(Cc2ccccc2)s1)Nc1ccccc1F	10.5%	·	4.4%	·	2.4	·
CN1C(=O)Cc2cc(S(=O)(=O)CCC(=O)Nc3cccc(C(F)(F)F)c3)ccc21	-17.1%[59 µM]	-6.5%	·	-4.9%	·	5.2%
C1CCC(NC(=NC2C3CC4CC(C3)CC2C4)N2CCOCC2)CC1 (centres undefined)	25.1%[59 µM]	-3.1%	14.8%	-1.5%	·	0.8%
CN(Cc1ccccc1)C(=O)N1CCOCC1	·	-5.6%	8.7%	-11.1%	4.9	-14.5%
COc1ccccc1C(=O)NC(=O)Nc1ccc(-n2nc(C(F)(F)F)cc2C(F)(F)F)cc1	6.8%[59 µM]	?	·	-13.8%	·	-0.4%
O=S(=O)(c1ccccc1)N1N=C(c2ccc(Cl)cc2)CC1c1ccco1 (centres undefined)	44.7µM*	·	·	·	·	·
CC(C)NCCCCOc1ccccc1-c1ccccc1	?	-0.9%	?	-15.7%	1.2	-12.4%
CCOC(=O)c1[nH]c2cc(OC)c(OC)cc2c1NC(=O)CN1CCN(c2ccc(OC)cc2)C(C)C1 (centres undefined)	22.4µM*	?	7.7%	?	-7.1	?
CC1(C)C(c2ccco2)=[N+]([O-])C2(CCCCC2=O)N1O (centres undefined)	?	2.0%	10.7%	5.5%	1.4	1.3%
CC(NC(=O)CN(C)S(=O)(=O)c1ccc2c(c1)c(=O)n(C)c(=O)n2C)c1ccccc1 (centres undefined)	8.7%[59 µM]	3.3%	3.4%	6.7%	·	7.5%
CCOC(=O)c1c(C)[nH]c(C=O)c1Cc1cccc(Cl)c1	11.0%[59 µM]	-2.5%	3.9%	-21.4%	-3.9	-16.5%
CN(CCOc1cccc(C(F)(F)F)c1)Cc1ccccc1	8.91µM*	3.0%	-26.1%	7.2%	0.1	3.1%
CN1CCc2c(sc3c2C(=O)NC(c2ccc4c(c2)OCO4)N3)C1 (centres undefined)	0.3%[12.7 µM]	-0.7%	?	-0.8%	-10.1	?
COc1cc(OC)c(NC(=O)C(C)n2nc(-c3ccc(C)c(C)c3)ccc2=O)cc1Cl (centres undefined)	?	14.4%	·	?	·	?
[N-]=[N+]=NCC1OC(n2cnc3c(=O)[nH]c(N)nc32)C(O)C1O (centres undefined)	·	3.7%	5.8%	-2.8%	4.9	-1.7%
O=C(NC(=S)Nc1nc(-c2ccccc2)cs1)c1ccco1	27.5%[59 µM]	9.8%	50.1µM*	-20.9%	-0.3	-8.1%
N#Cc1sc2nc(-c3ccccc3)cc(-c3ccco3)c2c1N	8.91µM*	-0.6%	79.4µM*	?	-20.8	?
CCc1ccc(-c2csc(NC(=O)Oc3ccccc3)n2)cc1	44.7µM*	?	14.6%	-11.8%	2.5	?
COc1c(C=O)c(O)cc2c1C(=O)c1ccccc1C2=O	5.01µM*	?	?	?	·	7.94µM*
CCCc1nc2sc3c(SCC(=O)NCc4ccco4)ncnc3c2c2c1CCC2	39.8µM*	-5.0%	50.1µM*	-1.8%	1.9	?
O=C1C(CCCNC(=S)NCc2ccccc2)NC(=S)N1Cc1ccccc1 (centres undefined)	50.1µM*	-12.9%	5.9%	-29.3%	0.4	-10.1%
O=C(c1ccccc1)N1CCN(CCc2ccccn2)CC1	20.8%	1.6%	8.2%	-1.4%	1.7	3.2%
Cc1ccc(/C=N/NC(=O)CNC(=O)c2ccc(S(=O)(=O)N3CCCC3)cc2)o1	44.7µM*	-14.5%	2.0%	-3.6%	10.8	4.3%
COC(=O)c1ccccc1NC(=O)CSc1[nH]c(=O)cc(C)c1C#N	-6.0%	6.9%	20.2%	-9.1%	7.0	-16.9%
SMILES	G9a inh	Tau fibril FP	Sfp inh	Tau fluor cs	Coupling enz	Tau fibril ThT
Cc1cc(C)cc(OCCNC(=O)CCc2ccccc2)c1	35.0%	·	5.2%	·	0.2	·
O=C(NC(Cc1ccccc1)C(=O)O)/C(=C\c1ccc(Cl)cc1)NC(=O)c1ccccc1 (centres undefined)	?	4.1%	21.8%	5.5%	8.8	-0.7%
c1nc(NCCN2CCOCC2)c2c3c(sc2n1)CCCCC3	?	8.8%	9.1%	5.5%	0.0	4.4%
Clc1cccc(-c2nnc3sc(-c4ccc5c(c4)OCO5)nn23)c1	10µM*	-5.0%	31.6µM*	-1.1%	2.6	0.2%
O=C(c1cc(Br)c[nH]1)N1CCSCC1	22.3%	·	7.4%	·	-1.2	·
CNS(=O)(=O)c1cn(CC(=O)N2CCN(c3ccccc3OC)CC2)cc1S(=O)(=O)NC	-21.4%[59 µM]	2.6%	·	-8.4%	·	-3.0%
COc1cccc2c1C(=O)c1c(O)c3c(c(O)c1C2=O)C[C@@](O)(C(=O)CO)C[C@@H]3O[C@@H]1C[C@H](N)[C@H](O)[C@H](C)O1	·	?	-7.0%	10.2%	-15.4	12.6µM*
COc1ccc(CCN(C)CCCOc2ccc(S(=O)(=O)c3[nH]c4ccccc4c3C(C)C)cc2)cc1OC	·	-12.9%	39.8µM*	?	0.6	?
O=C1CN(C(=O)COc2ccccc2)C(c2ccc(F)cc2)c2cc(Br)ccc2N1 (centres undefined)	-1.2%[59 µM]	-3.9%	·	-17.1%	·	-5.1%
CNC(=O)C1(C(F)(F)F)CC(CCCO)CCCO1 (centres undefined)	·	·	-9.9%	·	0.9	·
Clc1ccc(CN2CCc3c([nH]c4ccccc34)C2)cc1Cl	28.2µM*	·	?	·	-2.1	·
O=C(O)c1ccc(-c2ccccc2)[nH]c1=O	56.2µM*	0.1%	3.1%	-16.4%	5.2	·
O=C(Nc1cccc(NC(=O)c2ccccc2)n1)c1ccccc1	3.0%	·	-6.4%	·	2.0	·
COC(=O)C1=C(CSc2nc3c(cc2C#N)CN(C)CC3)OC(N)=C(C#N)C1c1ccc(F)cc1 (centres undefined)	?	?	?	?	-5.2	25.1µM*
CC(=O)N1c2ccccc2C2(O)N=C(C)SC12 (centres undefined)	1.41µM*	-0.2%	-94.9%	1.3%	-9.2	4.5%
c1ccc(-c2nn3c(Cn4nnc5ccccc54)nnc3s2)nc1	?	4.9%	15.8µM*	-3.9%	-0.1	-18.0%
CCn1c(C)c(C)c2cc(C(=O)NCCc3ccco3)ccc21	50.1µM*	·	-5.9%	·	0.3	·
O=C(CCSCc1ccccc1Cl)NCCc1ccccc1	1.7%[59 µM]	0.6%	·	-22.2%	·	-16.3%
